PubChem BioAssay (NCI)
This is part of a sample that, as a whole, favours compounds with a hit. Of some 83,000 tested, about 20% had one in any assay.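 Growth was measured after 48 h exposure to one concentration of compound in 96-well plates. Values under 10 count as active.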 A number with no mark means an inactive call. Calls of active or inactive are those of the source.

What was measured:
Test in all cases: NCI-60 one-dose screen, 48 h (100 = growth as untreated, 0 = no growth, -100 = all killed)
Details in all cases: 10 µM
NCI-H23 lung = test system: NCI-H23 lung
NCI-H226 lung = test system: NCI-H226 lung
NCI-H322M lung = test system: NCI-H322M lung
HOP-62 NSCLC = test system: HOP-62 NSCLC
NCI-H460 lung = test system: NCI-H460 lung
NCI-H522 lung = test system: NCI-H522 lung
A549/ATCC NSCLC = test system: A549/ATCC NSCLC
786-0 renal = test system: 786-0 renal
COLO 205 colon = test system: COLO 205 colon
DU-145 prostate = test system: DU-145 prostate

Row | Structure (SMILES) | growth (NCI-H23 lung) | growth (NCI-H226 lung) | growth (NCI-H322M lung) | growth (HOP-62 NSCLC) | growth (NCI-H460 lung) | growth (NCI-H522 lung) | growth (A549/ATCC NSCLC) | growth (786-0 renal) | growth (COLO 205 colon) | growth (DU-145 prostate)
1 | Cc1cs/c(=N\NC(=O)c2cc(-c3cc4ccccc4o3)nn2-c2ccccc2)n1-c1ccccc1 | 85.9% | 91.3% | 93.5% | 97.9% | 97.1% | 86.4% | 88.4% | 91.4% | 98.3% | 
2 | Nc1ncn(C2OC(CO)C(O)C2O)c(=O)n1 (stereo unspecified) | 30.3% | 29% | -0.0643% (active) | -23% (active) | -1.43% (active) | -12.7% (active) | 20.7% | 12.2% | 2.62% (active) | -9.86% (active)
3 | CCCCCCCCCCCCCCCCCC(=O)OCCCCCCC | 94.8% | 89.6% | 109% | 121% | 109% | 107% | 95.2% | 114% | 110% | 104%
4 | O=C(Nc1ccc(Cl)cc1)N1NC(c2ccc(Cl)cc2)C=C1c1ccccc1 (stereo unspecified) | 104% | 109% | 90.8% | 93.4% | 105% | 98.4% | 89.9% | 92.1% | 99.3% | 102%
5 | Nc1c(C(=O)Nc2ccccc2)sc2nc3c(cc12)CCCC3 | 38% | 52.8% | 56.9% | 49.9% | 10.9% | 29.7% | 21.7% | 57% | 1.79% (active) | 11.1%
6 | CNc1ccc(CSc2ccc(C)cc2)cc1 | 91.2% | 32.8% | 88.9% | 90.4% | 80.8% | 4.69% (active) | 42.4% | 31.6% | 86.4% | 90.8%
7 | Clc1cccc(-c2nc(-c3cccs3)no2)c1 | 92.8% | 100% | 114% | 97.8% | 110% | 92% | 94.1% | 99.6% | 114% | 120%
8 | COc1cc2c(cc1OCCCCCCN1CCN(CC(=O)Nc3ccc(Cl)cc3C(=O)c3ccccc3Cl)CC1)N=CC1CCCN1C2=O (stereo unspecified) | -56.1% (active) | -82% (active) | -97.8% (active) | -77.9% (active) | -30.5% (active) | -69% (active) | -93% (active) | -85.4% (active) | -60.1% (active) | 
9 | CC1(O)CCC2CC3OC3(C)CCC3OC3(C)CCC1C2(C)C (stereo unspecified) | 105% | 108% | 114% | 98.8% | 112% | 98.1% | 90.7% | 99.7% | 106% | 
10 | CCN1CCCC1CNC(=O)c1ncc(-c2ccc(C(F)(F)F)cc2)c(NC2CCCCCC2)n1 (stereo unspecified) | 92.5% | 86% | 84.7% | 97% | 80.4% | 69.1% | 77.2% | 84.5% | 42.7% | 83.2%
11 | COc1ccc2c(c1)[n+]([O-])c(C#N)c(NC(=O)c1ccco1)[n+]2[O-] | 99.9% | 97.7% | 95.2% | 93.7% | 107% | 98.1% | 111% | 105% | 96.2% | 
12 | ClC(Cl)(Cl)c1nc2nccnc2[nH]1 | 108% | 98.6% | 90% | 102% | 102% | 95.4% | 101% | 103% | 114% | 112%
13 | CCN(CC)CCNc1ccc(CO)c2oc3cc(Cl)ccc3c(=O)c12 | 87.2% | 95.7% | 97.4% | 88.4% | 88.2% | 77.9% | 90.4% | 76% | 68.4% | 108%
14 | O=C(Nc1cccc(-n2cc(-c3ccncc3)c(-c3cc(O)cc(Cl)c3)n2)c1)c1cc(C(F)(F)F)cc(C(F)(F)F)c1 | 42.7% | 96% | 74.1% | 58.3% | 19.9% | 17.8% | 27.3% | 55.1% | 38.7% | 62.1%
